High-throughput results deposited in PubChem BioAssay by National Center for Advancing Translational Sciences (NCATS).
DT40 TDP1 no CPT = qHTS for Inhibitors of human tyrosyl-DNA phosphodiesterase 1 (TDP1): qHTS in cells in absence of CPT. DT40 Tdp1-/- hTDP1 cells, no CPT, ATP luminescence, 48 h. Potency, µM (doses to about 46.2 µM), hits mostly inhibitors. actives 15% (n = 420,000). AID 686978, 2013; further: nearly all actives have a fitted effect of over 55% in size
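Stably hTDP1-transfected Tdp1-null chicken DT40 cells were treated with library compounds minus camptothecin and grown for at least 48 hr at 37 °C, after which cellular ATP was quantified by luminescence.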
HT1080-NT tox = kills 2HG-producing HT-1080-NT fibrosarcoma cells. actives 1.6% (n = 360,000). HT-1080-NT fibrosarcoma viability, CellTiter-Glo ATP luminescence, 48 h. Potency, µM (series often up to 46.1 µM), hits mostly cytotoxic;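 further: NT is the 2HG producing partner of a matched IDH1 knockdown line; nearly all actives have a fitted effect of over 55% in size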
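A 48-hour cytotoxicity screen used HT-1080-NT cells plated 2 hours before compound delivery. ATP-based CellTiter-Glo luminescence measured viability, normalized to DMSO and no-cell controls.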
HT1080 IDH1KD tx = kills HT-1080 cells with IDH1 knockdown; AID 686971; HT-1080 IDH1 knockdown viability, ATP luminescence, 48 h; Potency, µM (top dose mostly 46.1 µM), usual class: cytotoxic; actives 2% (n = 360,000)
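In this qHTS, HT-1080 cells depleted of IDH1 are exposed for 48 h at 37 °C to compound titrations. Toxicity is scored from CellTiter-Glo luminescence, with DMSO as full viability and medium alone as none.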
uPA surface inh = cell surface uPA generation inhibition. Potency, µM (doses to about 38.3 µM), usual class: inhibitors. cell surface uPA generation assay, qHTS. actives 0.31% (n = 330,000). AID 540303; active means well fitted inhibition curve with a large enough effect; inconclusive means small, poorly fitted or top-dose-only effect; inactive means no such curve, though single readings can be large or run the other way; tested in mouse RAW 264.7 cells; further: nearly all actives have a fitted effect of over 55% in size
TDP1 cell CPT = growth inhibition of DT40 Tdp1-/-;hTDP1 cells with camptothecin (screen for TDP1 inhibitors) | AID 686979 | Potency, µM (doses to about 46.2 µM), usual class: inhibitors | chicken DT40 Tdp1-/-;hTDP1 cells + 20 nM CPT, ATP luminescence, 48 h | actives 12% (n = 420,000); further: nearly all actives have a fitted effect of over 55% in size
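Chicken DT40 Tdp1-/- cells complemented with human TDP1, 400 cells/well, exposed to compounds plus 20 nM camptothecin for at least 48 h at 37 C; viability read as ATP content by CellTiter-Glo luminescence.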
IL-1B inflam inh = inflammasome signaling inhibition, IL-1 beta readout; THP-1 LPS/ATP IL-1B secretion, AlphaLISA, 16 h; stronger effect = lower value; activity change, % at 57.5 µM; actives 4.7% (n = 360,000); AID 743279; in the data active means activity change below about -50%; inconclusive means mostly about -30% to -49%
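Secreted IL-1B measured by AlphaLISA bead assay after 16 h compound exposure of THP-1 cells; compounds (final up to 57.5 uM) added 1 h before LPS (250 ng/mL) and ATP (1.25 mM) stimulation; lower signal means less secretion.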
Each line names hits and unclear results; the compound was inactive in the other large screens; ! = not active in a repeat. Most compounds without a hit are left out; they make up all but 19% or so of the library. Unless noted, the call rests on the fitted dose curve; in most records, active means well fitted curve in the direction sought with a large enough effect; inconclusive means small, poorly fitted or top-dose-only effect, or another doubt; inactive means no such curve, though single readings can be large; an effect the other way counts as inactive or inconclusive.

Cc1cccc(N2CCN(S(=O)(=O)c3ccc4c(c3)C(C(C)C)C(=O)N4)CC2)c1C (stereo not drawn)	DT40 TDP1 no CPT 12µM, TDP1 cell CPT 5.2µM (no result: HT1080-NT tox, HT1080 IDH1KD tx, uPA surface inh, IL-1B inflam inh)
COc1cc(/C=C/c2ccc3cccc(OC)c3n2)c(O)c([N+](=O)[O-])c1	uPA surface inh inconclusive, IL-1B inflam inh inconclusive
COc1cc2[nH]c(=S)nc(NC3CCCCCC3)c2cc1OC	DT40 TDP1 no CPT inconclusive, HT1080-NT tox inconclusive, HT1080 IDH1KD tx inconclusive, TDP1 cell CPT inconclusive, IL-1B inflam inh -139
Cc1nn2c(NCCN3CCOCC3)c3c(nc2c1-c1ccccc1)CCCC3	DT40 TDP1 no CPT 5.8µM, TDP1 cell CPT 2.59µM
CCC(=O)Nc1sc2c(c1C#N)CCC2	none
Cc1nn(C(=O)Cn2ccc([N+](=O)[O-])n2)c(C)c1Cl	none
O=C(Cc1ccc(O)cc1)N/N=C/c1cccnc1	none
COCCn1c(=N)c(S(=O)(=O)c2ccc(Br)cc2)cc2c(=O)n3ccccc3nc21	DT40 TDP1 no CPT 21µM, TDP1 cell CPT inconclusive
Cc1cc(Br)cn2c(Cc3ccccc3)c(-c3ccccc3)nc12	DT40 TDP1 no CPT inconclusive, TDP1 cell CPT 29µM (no result: uPA surface inh)
COC(=O)c1cc(OC)c(OC)cc1NC(=O)CCc1ccc(C)o1	DT40 TDP1 no CPT inconclusive, TDP1 cell CPT inconclusive
O=C(NCc1nnc(SCc2ccc(F)cc2)n1-c1ccc(F)cc1)C12CC3CC(CC(C3)C1)C2	DT40 TDP1 no CPT 29µM, HT1080-NT tox inconclusive, HT1080 IDH1KD tx inconclusive, TDP1 cell CPT 15µM, IL-1B inflam inh inconclusive
CCCSc1nc2c([nH]1)c(=O)n(C)c(=S)n2C	none
O=C(Nc1ccccc1C(=O)O)c1ccc(Br)o1	HT1080 IDH1KD tx inconclusive
CCOC(=O)c1sc(NC(=O)Nc2ccc(Cl)cc2)cc1C	DT40 TDP1 no CPT 3.7µM, HT1080-NT tox inconclusive, HT1080 IDH1KD tx inconclusive, TDP1 cell CPT 5.8µM, IL-1B inflam inh -103
Cc1ccc(C)c(OCC(=O)Nc2ccc(S(=O)(=O)Nc3onc(C)c3C)cc2)c1C	none (no result: HT1080-NT tox, HT1080 IDH1KD tx, uPA surface inh, IL-1B inflam inh)
CN1C(=O)C2(C(C#N)=C(N)N(c3cc(Cl)cc(Cl)c3)C3=C2C(=O)CC(C)(C)C3)c2ccccc21 (stereo not drawn)	DT40 TDP1 no CPT inconclusive, TDP1 cell CPT 21µM
Cc1[nH]c(=O)c(C#N)cc1-c1ccncc1	DT40 TDP1 no CPT 0.06µM!, HT1080-NT tox inconclusive, TDP1 cell CPT inconclusive
C[C@H](NC(=O)c1nc[nH]c1C(=O)NCc1ccc(CNC(=O)OC(C)(C)C)cc1)c1ccccc1	DT40 TDP1 no CPT inconclusive, HT1080-NT tox inconclusive, HT1080 IDH1KD tx inconclusive, uPA surface inh inconclusive, TDP1 cell CPT inconclusive
COCCNc1nc(N)c([N+](=O)[O-])c(Nc2ccc(F)cc2)n1	HT1080-NT tox inconclusive, HT1080 IDH1KD tx 15µM
O=c1onc(-c2ccc(Cl)cc2Cl)n1-c1cccnc1	none
CCc1nc2ccc(C(=O)N3CCN(C(C)=O)CC3)cn2c1N(C)C(=O)c1cccc(OC)c1	none (no result: uPA surface inh)
CN(C)S(=O)(=O)c1ccc(C(=O)NCc2nnc(SCC(=O)Nc3ccc(F)cc3)n2-c2ccc(F)cc2)cc1	DT40 TDP1 no CPT inconclusive
O=C(NCCc1cccs1)Nc1ccc2nc([C@@H]3O[C@H](CO)[C@@H](O)[C@H]3O)[nH]c2c1	none (no result: uPA surface inh)
COc1ccc(C(O)c2nc3ccccc3n2C(C)C)cc1 (stereo not drawn)	DT40 TDP1 no CPT 16µM, HT1080-NT tox inconclusive, HT1080 IDH1KD tx inconclusive, TDP1 cell CPT 23µM
O=C(COc1ccccc1[N+](=O)[O-])N/N=C/C=C/c1ccco1	DT40 TDP1 no CPT inconclusive
CC(C)C[C@H]1CNC(=S)N1CC1CCCN1C[C@H](Cc1ccc(O)cc1)N1C[C@H](Cc2ccccc2)N(CC2CCCCC2)C1=S (stereo partly drawn)	DT40 TDP1 no CPT 5.8µM, HT1080-NT tox inconclusive, TDP1 cell CPT 5.8µM, IL-1B inflam inh -54
CCN1CCN(CCCNC(=O)c2ccc3c(Cl)c4c(nc3c2)CCCC4)CC1	DT40 TDP1 no CPT 18.4µM, HT1080-NT tox 25.9µM, HT1080 IDH1KD tx inconclusive, TDP1 cell CPT inconclusive (no result: IL-1B inflam inh)
O=C(CCCOc1ccccc1)Nc1cccnc1	none
COc1ccc(C(=O)NCc2ccc(C)cc2)cc1S(=O)(=O)N1CCOCC1	none (no result: uPA surface inh)
Cc1ccc2sc(-c3ccc(NC(=O)c4cc(-n5cnnc5)ccc4Cl)cc3)nc2c1	DT40 TDP1 no CPT 9.2µM, TDP1 cell CPT 13µM (no result: uPA surface inh)
Cc1nn(C)c(Oc2ccccc2)c1CCNS(=O)(=O)c1ccc(Cl)cc1	DT40 TDP1 no CPT 16.4µM, HT1080 IDH1KD tx inconclusive, TDP1 cell CPT 16.4µM, IL-1B inflam inh inconclusive
COc1cc2ccc(C(=O)O)cc2cc1OC	none (no result: uPA surface inh)
Clc1ccc(Cn2c3c(c4ccccc42)CCc2cc4ccccc4nc2-3)cc1	none (no result: HT1080-NT tox, HT1080 IDH1KD tx, uPA surface inh, IL-1B inflam inh)
O=C(NCCCN1CCN(c2ccccc2F)CC1)Nc1ccccc1[N+](=O)[O-]	none
CC(C)CC(=O)NC(=S)Nc1sc2c(c1C(N)=O)CCC2	none
COCCn1c(C)cc(C(=O)CSc2nc3ccccc3o2)c1C	DT40 TDP1 no CPT inconclusive, HT1080-NT tox inconclusive, TDP1 cell CPT 25.9µM
CCC(=O)N[C@@H]1C=C[C@@H](CC(=O)NCc2ccccc2F)O[C@@H]1CO	none (no result: uPA surface inh)
Cc1ccccc1OCCCC(=O)Nc1ccc(S(=O)(=O)Nc2onc(C)c2C)cc1	none
Cc1ccc2[nH]nc(C(=O)N3CCCC(C(=O)c4ccc(Cl)cc4)C3)c2c1 (stereo not drawn)	DT40 TDP1 no CPT 16µM, TDP1 cell CPT inconclusive
CC1CC1C(=O)N1CCN(S(=O)(=O)c2cc(C(F)(F)F)cc(C(F)(F)F)c2)CC1 (stereo not drawn)	DT40 TDP1 no CPT inconclusive, TDP1 cell CPT 16µM
O=C(OCCN1C(=O)c2cccc3c(N4CCOCC4)ccc(c23)C1=O)c1ccc(Cl)cc1Cl	DT40 TDP1 no CPT 4.11µM, HT1080-NT tox 1.84µM, HT1080 IDH1KD tx 2.31µM, TDP1 cell CPT 3.66µM
O=C1NC(=O)/C(=C/c2cc3c(cc2Br)OCO3)S1	DT40 TDP1 no CPT inconclusive
CCOC(=O)c1c(NC(=O)Cc2cccs2)sc(C(=O)N2CCCCC2)c1C	DT40 TDP1 no CPT 9.2µM, TDP1 cell CPT inconclusive
Cc1c(Cl)cccc1-n1ncc(C(=O)N2CCC(C)CC2)c1C1CCN(C(=O)OC(C)(C)C)CC1	DT40 TDP1 no CPT 21µM, TDP1 cell CPT inconclusive (no result: HT1080-NT tox, HT1080 IDH1KD tx, uPA surface inh, IL-1B inflam inh)
